Measurements published in PubChem BioAssay.
Inconclusive results are not listed. Calls of active or inactive are those of the source.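 The calls were made as follows, unless noted: active = aptamer binding inhibition above 30%, about 3 SD of noise from non-fluorescent compounds; inactive = inhibition at or below 30%.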

Experiments:
[1] = yeast TOR pathway RPL19A-GFP modulators, primary screen, cell-based, S. cerevisiae, multiplex flow cytometry (AID 1862; in the data active = percent of DMSO control GFP below about 86%;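 also: lower values mimic rapamycin by blocking the RPL19A rise seen in DMSO cells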); conditions: S. cerevisiae RPL19A-GFP strain, flow cytometry fluorescence, 3 h; at 10 µM; stronger effect = lower value
[2] = modulators of MEP2-GFP levels in yeast, primary screen, S. cerevisiae, multiplex flow cytometry (AID 1867;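 active = GFP response, as percent of the DMSO control, above the screen-wide mean plus 3 SD, about 139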;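 also: median GFP channel fluorescence of barcode-gated MEP2-GFP cells measured by flow cytometry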); conditions: S. cerevisiae MEP2-GFP strain, 3 h, at 10 µM, stronger effect = higher value, 100% means same as DMSO wells
[3] = modulators of CIT2-GFP expression in yeast, primary screen, S. cerevisiae, GFP fusion, multiplex flow cytometry (AID 1870;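 active = percent response above a set limit, the screen-wide mean plus 3 SD, cut at about 130% in these data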;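 also: barcoded CIT2-GFP strain pooled with four other GFP strains with rapamycin as positive control; median GFP fluorescence per well over plate mean of DMSO wells so 100% = DMSO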); conditions: 3 h, at 10 µM, stronger effect = higher value
[4] = modulators of LAP4-GFP expression in yeast, primary screen, S. cerevisiae, multiplex flow cytometry (AID 1873;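 active = GFP signal, as percent of the solvent control, above the screen mean plus 3 SD, about 149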); conditions: 3 h, at 10 µM, stronger effect = higher value
[5] = modulators of AGP1-GFP expression in yeast TOR pathway, primary screen, cell-based, multiplex flow cytometry, S. cerevisiae (AID 1887;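 active = GFP signal above the screen-wide mean plus 3 SD, that is over about 124.5% of the solvent control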;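 also: AGP1-GFP fusion strain of S. cerevisiae within a five-strain barcoded multiplex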); conditions: 3 h, at 10 µM, stronger effect = higher value
[6] = inhibitors of CD8+ T cell-vesicle binding, pilot screen, LFA-1/ICAM-1 modulator project, MLPCN validation set, flow cytometry (AID 2523;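 active = response below a set limit, under 55% cells CD8-positive and vesicle-bound, and CD8 cells' 90th-percentile brightness under 279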;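 as to vesicle binding response: mean PE anti-B7-1 fluorescence of CD8+ cells relative to row control; 100% = QL9-loaded vesicles with DMSO vehicle in the same plate row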); conditions: 2C mouse CD8+ T cells, at 7 µM, stronger effect = lower value; double positive events: measured here: CD8+/vesicle+ event percentage
[7] = biological target: Integrin beta-1 (Homo sapiens) + Integrin alpha-4 (Homo sapiens) (UniProt P13612+P05556); assay: inhibition of HUTS-21 binding to VLA-4, pilot screen, VLA-4 allosteric modulator project, U937 cells, HUTS-21 mAb, flow cytometry, validation set (AID 2674;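 active = inhibition above 50%, about 3 SD of the validation set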;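 also: antibody binding induced by the VLA-4 ligand LDV present at three times its Kd; 0% = LDV ligand with antibody and no compound and 100% = antibody without LDV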); conditions: HUTS-21 LIBS mAb binding, at 6.7 µM, stronger effect = higher value, binding induced by LDV ligand
Integrin beta-1 (Homo sapiens) + Integrin alpha-4 (Homo sapiens), sequence (P05556 whole entry, looked up): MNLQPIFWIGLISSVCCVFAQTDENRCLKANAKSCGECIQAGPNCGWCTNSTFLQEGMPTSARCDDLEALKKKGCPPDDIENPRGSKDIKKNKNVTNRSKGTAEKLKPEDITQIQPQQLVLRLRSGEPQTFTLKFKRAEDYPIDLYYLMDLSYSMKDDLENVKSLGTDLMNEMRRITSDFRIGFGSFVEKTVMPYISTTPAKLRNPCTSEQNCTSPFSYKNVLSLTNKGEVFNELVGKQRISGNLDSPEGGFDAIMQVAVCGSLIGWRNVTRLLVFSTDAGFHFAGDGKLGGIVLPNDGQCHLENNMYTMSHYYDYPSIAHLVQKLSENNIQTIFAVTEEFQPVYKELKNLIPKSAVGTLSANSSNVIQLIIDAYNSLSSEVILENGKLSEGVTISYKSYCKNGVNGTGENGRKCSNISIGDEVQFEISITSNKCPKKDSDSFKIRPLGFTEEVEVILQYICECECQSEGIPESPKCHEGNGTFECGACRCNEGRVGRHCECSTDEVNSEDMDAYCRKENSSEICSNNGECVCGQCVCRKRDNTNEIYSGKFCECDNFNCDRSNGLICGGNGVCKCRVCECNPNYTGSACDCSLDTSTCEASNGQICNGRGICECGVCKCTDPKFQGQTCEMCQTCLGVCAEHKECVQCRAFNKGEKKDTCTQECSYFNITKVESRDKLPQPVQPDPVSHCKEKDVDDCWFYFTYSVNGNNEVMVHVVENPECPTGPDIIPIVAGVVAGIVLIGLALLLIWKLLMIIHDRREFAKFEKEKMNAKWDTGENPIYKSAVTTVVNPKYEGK
Integrin beta-1 (Homo sapiens) + Integrin alpha-4 (Homo sapiens), sequence (P13612 whole entry, looked up): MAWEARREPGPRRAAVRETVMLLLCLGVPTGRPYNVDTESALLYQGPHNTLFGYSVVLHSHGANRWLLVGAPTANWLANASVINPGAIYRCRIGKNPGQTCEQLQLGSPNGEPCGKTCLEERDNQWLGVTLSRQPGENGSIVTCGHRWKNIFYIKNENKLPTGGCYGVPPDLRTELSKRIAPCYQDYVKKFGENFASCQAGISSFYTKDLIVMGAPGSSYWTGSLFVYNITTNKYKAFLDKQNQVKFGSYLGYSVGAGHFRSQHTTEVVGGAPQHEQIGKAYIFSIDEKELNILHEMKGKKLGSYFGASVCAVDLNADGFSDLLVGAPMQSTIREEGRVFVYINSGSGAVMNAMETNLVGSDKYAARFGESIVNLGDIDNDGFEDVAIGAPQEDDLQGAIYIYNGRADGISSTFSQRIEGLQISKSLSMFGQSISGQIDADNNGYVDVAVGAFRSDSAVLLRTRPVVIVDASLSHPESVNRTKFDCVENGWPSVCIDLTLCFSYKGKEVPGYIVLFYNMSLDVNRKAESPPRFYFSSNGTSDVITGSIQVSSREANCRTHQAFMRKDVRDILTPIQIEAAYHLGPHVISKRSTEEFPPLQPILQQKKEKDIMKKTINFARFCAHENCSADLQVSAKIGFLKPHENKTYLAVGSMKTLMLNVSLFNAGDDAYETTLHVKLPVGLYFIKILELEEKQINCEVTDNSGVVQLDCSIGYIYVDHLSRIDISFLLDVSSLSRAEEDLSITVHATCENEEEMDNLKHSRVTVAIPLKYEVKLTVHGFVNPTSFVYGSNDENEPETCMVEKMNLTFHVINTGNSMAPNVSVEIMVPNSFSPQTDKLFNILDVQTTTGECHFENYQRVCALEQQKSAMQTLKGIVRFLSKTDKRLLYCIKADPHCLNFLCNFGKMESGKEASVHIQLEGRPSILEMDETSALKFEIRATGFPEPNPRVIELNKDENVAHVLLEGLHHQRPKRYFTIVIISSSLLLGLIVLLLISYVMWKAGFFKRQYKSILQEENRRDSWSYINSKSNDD

[8] = superoxide lowering in aged yeast cells, pilot screen, validation compound set (AID 2706;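 active = superoxide response below 65% of plate, a cut near 3 SD across the whole screen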;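 also: yeast exposed to compound for one week at 30 degrees C before staining; 100% = mean of all compound wells on the same plate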); conditions: S. cerevisiae aging, superoxide DHE fluorescence; at 10 µM; stronger effect = lower value
[9] = biological target: Beta-adrenergic receptor kinase 1 (Homo sapiens) (UniProt P25098); assay: GRK2 binders displacing RNA aptamer, biochemical, validation, human GRK2, bead flow cytometry (AID 488806); conditions: bead-bound GRK2, FAM-aptamer displacement, at 10 µM, stronger effect = higher value
Beta-adrenergic receptor kinase 1 (Homo sapiens), sequence (P25098 whole entry, looked up): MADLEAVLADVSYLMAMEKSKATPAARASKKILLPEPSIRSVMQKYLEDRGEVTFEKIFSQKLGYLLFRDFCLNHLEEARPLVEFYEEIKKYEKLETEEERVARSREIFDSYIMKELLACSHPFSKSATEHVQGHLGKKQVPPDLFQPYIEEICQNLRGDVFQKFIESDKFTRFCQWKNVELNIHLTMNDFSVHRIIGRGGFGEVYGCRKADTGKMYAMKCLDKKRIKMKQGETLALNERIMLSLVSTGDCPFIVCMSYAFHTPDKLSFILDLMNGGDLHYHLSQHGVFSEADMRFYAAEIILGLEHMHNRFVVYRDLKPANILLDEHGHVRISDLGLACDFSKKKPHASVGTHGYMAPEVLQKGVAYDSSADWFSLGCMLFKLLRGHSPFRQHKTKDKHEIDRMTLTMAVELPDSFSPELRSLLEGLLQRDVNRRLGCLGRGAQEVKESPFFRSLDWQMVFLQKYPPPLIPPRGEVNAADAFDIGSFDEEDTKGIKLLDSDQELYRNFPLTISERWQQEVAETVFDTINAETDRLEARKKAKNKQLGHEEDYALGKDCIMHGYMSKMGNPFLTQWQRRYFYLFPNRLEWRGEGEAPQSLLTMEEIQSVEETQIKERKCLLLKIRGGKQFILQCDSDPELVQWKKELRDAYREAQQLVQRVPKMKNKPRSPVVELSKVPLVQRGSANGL

[10] = biological target: Beta-2 adrenergic receptor (Homo sapiens) (UniProt P07550); assay: beta2AR agonists driving receptor internalization, pilot screen, cell-based, FAP fluorogen, flow cytometry, validation set (AID 504459;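 active = percent response above 42, roughly 3 SD of non-fluorescent test compounds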;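 also: agonist-driven loss of surface beta2AR via internalization measured by FAP dye flow cytometry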); conditions: Am2.2-beta2AR cells, FAP surface receptor flow cytometry; at 10 µM; stronger effect = higher value
Beta-2 adrenergic receptor (Homo sapiens), sequence (P07550 whole entry, looked up): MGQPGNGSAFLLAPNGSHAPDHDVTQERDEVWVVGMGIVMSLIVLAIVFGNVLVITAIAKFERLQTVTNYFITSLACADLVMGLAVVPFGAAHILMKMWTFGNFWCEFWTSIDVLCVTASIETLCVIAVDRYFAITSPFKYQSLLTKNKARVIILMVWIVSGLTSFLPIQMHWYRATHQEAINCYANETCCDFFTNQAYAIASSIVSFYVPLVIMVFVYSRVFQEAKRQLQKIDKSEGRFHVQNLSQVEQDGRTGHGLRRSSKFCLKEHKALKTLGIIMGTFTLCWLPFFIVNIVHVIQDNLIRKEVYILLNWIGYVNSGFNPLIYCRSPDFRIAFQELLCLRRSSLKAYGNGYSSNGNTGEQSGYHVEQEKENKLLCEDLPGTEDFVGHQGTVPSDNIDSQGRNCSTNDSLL

[11] = biological target: AP-2 complex subunit beta (Homo sapiens) (UniProt P63010); assay: inhibitors of arrestin peptide binding to AP2, pilot screen, biochemical, validation set, GST-AP2 beads, flow cytometry (AID 504541;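 active = inhibition above 54%, about 3 SD of non-fluorescent compounds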;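 also: AP2 carries R879A mutation and is captured from E. coli lysate; bead-bound FITC arrestin peptide fluorescence measuring arrestin peptide binding to AP2; 0% = DMSO wells and 100% = excess unlabeled arrestin peptide control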); conditions: FITC arrestin peptide, at 10 µM, stronger effect = higher value, AP2 beta2 appendage fragment, R879A mutant
AP-2 complex subunit beta (Homo sapiens), sequence (P63010 whole entry, looked up, the tested form may be a part, one chain of several): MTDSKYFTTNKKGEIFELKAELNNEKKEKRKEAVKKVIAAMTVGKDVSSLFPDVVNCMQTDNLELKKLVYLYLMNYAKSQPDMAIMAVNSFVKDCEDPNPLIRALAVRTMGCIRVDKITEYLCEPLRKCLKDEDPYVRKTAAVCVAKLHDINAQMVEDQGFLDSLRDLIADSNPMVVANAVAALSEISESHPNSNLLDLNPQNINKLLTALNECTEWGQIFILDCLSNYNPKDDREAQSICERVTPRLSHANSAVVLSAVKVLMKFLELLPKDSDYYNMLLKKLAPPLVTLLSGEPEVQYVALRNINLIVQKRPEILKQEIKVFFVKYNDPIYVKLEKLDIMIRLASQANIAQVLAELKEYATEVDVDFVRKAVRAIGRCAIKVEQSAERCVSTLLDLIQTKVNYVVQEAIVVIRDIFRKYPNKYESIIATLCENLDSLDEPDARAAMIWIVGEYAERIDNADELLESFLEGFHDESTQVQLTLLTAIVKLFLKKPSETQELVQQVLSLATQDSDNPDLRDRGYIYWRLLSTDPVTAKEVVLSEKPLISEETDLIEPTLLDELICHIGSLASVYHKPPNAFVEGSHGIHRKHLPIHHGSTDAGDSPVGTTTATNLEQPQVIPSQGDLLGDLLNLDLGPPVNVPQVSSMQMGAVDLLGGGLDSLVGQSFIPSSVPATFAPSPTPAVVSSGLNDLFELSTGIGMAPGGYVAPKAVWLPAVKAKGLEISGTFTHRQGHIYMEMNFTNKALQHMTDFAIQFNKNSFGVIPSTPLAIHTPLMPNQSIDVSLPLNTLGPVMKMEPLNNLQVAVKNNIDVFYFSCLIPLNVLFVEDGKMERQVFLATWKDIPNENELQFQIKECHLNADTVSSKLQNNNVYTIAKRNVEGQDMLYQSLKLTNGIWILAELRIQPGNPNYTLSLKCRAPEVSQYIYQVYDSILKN

[12] = yeast V-ATPase proton transport modulators, S. cerevisiae, pHLuorin, HTS validation (AID 504600; in the data active = response above about 15%;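 also: plate controls were DMSO for no effect and reference compound for full effect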); conditions: S. cerevisiae pHLuorin cytosolic pH, at 10 µM, stronger effect = higher value
[13] = system: anti-desmoglein-3 scFv antibody binding to human DSG3; assay: inhibitors of anti-DSG3 scFv binding to DSG3, pilot screen, biochemical, validation compound set, bead-based, flow cytometry (AID 588368;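 active = binding below the plate cutoff, the plate median minus 3 SD, with a reading above zero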;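 also: signal is the median channel fluorescence of bead-bound GFP antibody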); conditions: Protein G beads, DSG3-Fc, scFv-GFP binding, at 10 µM, stronger effect = lower value
[14] = inhibitors of fungal efflux pumps CDR1, CDR2, MDR1, pilot screen, validation compound set, multiplex, phenotypic (AID 588506;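 active = efflux inhibition above 0.42, the validation set average plus 4 SD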;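 also: Nile Red retained in cells so higher fluorescence means more efflux inhibition; 0 = negative control wells and 1 = enniatin B 25 µM full block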); conditions: S. cerevisiae pump-expressing triplex, Nile Red efflux flow cytometry; at 10 µM; stronger effect = higher value; the pumps come from Candida albicans
[15] = biological target: ATP-binding cassette sub-family B member 6 (Homo sapiens) (UniProt Q9NP58); assay: ABCB6 transporter inhibitors, pilot screen, K562-ABCB6 cells, flow cytometry, validation set (AID 588550;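 active = inhibition above the screen-wide mean plus 3 SD, about 51%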;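 also: 0% = DMSO wells and 100% = benzethonium chloride 70 µM positive control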); conditions: K562-ABCB6 porphyrin accumulation, 1 h, at 10 µM, stronger effect = higher value
ATP-binding cassette sub-family B member 6 (Homo sapiens), sequence (Q9NP58 whole entry, looked up): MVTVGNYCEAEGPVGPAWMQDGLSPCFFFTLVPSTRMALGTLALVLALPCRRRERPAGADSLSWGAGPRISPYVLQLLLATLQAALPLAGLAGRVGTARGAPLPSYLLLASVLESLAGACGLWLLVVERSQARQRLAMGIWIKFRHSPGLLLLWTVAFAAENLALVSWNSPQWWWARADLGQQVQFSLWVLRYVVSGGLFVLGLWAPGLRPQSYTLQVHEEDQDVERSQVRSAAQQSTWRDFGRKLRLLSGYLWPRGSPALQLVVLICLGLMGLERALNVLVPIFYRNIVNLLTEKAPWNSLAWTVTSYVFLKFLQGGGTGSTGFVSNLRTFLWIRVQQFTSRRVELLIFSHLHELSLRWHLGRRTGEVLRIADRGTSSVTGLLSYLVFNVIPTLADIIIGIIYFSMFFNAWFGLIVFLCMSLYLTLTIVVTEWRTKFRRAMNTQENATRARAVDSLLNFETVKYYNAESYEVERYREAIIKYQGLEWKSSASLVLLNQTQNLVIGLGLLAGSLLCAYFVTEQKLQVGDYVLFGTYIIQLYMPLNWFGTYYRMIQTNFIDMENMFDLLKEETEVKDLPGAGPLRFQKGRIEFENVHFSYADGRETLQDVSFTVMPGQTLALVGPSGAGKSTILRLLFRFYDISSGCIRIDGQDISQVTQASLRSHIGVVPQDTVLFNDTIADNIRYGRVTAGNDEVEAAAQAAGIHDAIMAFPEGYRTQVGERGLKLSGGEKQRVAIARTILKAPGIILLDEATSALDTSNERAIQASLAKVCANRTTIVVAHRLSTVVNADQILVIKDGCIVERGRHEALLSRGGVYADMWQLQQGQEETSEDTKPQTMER

[16] = promoters of myeloid differentiation in arrested cells, primary screen, cell-based, GFP/MAC1 double positive, flow cytometry, validation set (AID 588685;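 active = differentiation response of at least 50%, scaled between solvent and reference control, from cells with both markers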;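 also: compound exposure lasts four days before antibody staining and flow analysis; 0% = DMSO wells and 100% = 5 µM fulvestrant positive control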); conditions: ER-HoxA9 marrow cells, stronger effect = higher value, normalized: vehicle 0, fulvestrant 100

O=C(NC(=S)Nc1ccc2c(c1)OCCO2)c1ccccc1F
inactive: percent of DMSO control GFP [1] 103% | GFP response vs DMSO [2] 108% | percent response of DMSO control [3] 101% | GFP response vs DMSO [4] 93% | GFP response, % of DMSO [5] 97.7% | vesicle binding response [6] 2360% | inhibition [7] 1.12% | superoxide response (% of plate) [8] 109% | aptamer binding inhibition [9] 2% | response [10] 5.42% | inhibition [11] 7.78% | response [12] 1.01% | binding (% of control) [13] 98.5% | efflux inhibition (fraction of control) [14] -0.12 | inhibition [15] 9% | differentiation response [16] 0%
61.5%: double positive events [6]

COc1cccc(-n2cc(CNCc3c(C(=O)N(C)C)nc4ccc(Cl)cn34)cn2)c1
61.4%: double positive events [6]
inactive: percent of DMSO control GFP [1] 103% | GFP response vs DMSO [2] 106% | percent response of DMSO control [3] 111% | GFP response vs DMSO [4] 90.1% | GFP response, % of DMSO [5] 99.9% | vesicle binding response [6] 171% | inhibition [7] -4.6% | superoxide response (% of plate) [8] 106% | aptamer binding inhibition [9] 5% | response [10] -6.24% | inhibition [11] -5.56% | response [12] -0.56% | binding (% of control) [13] 98% | efflux inhibition (fraction of control) [14] -0.26 | inhibition [15] 19% | differentiation response [16] 10%

CC(C)C12CN3CC(C(C)C)(CN(C1)C3c1ccccc1O)C2=O (stereo not given)
66.6%: double positive events [6]
inactive: percent of DMSO control GFP [1] 94.4% | GFP response vs DMSO [2] 120% | percent response of DMSO control [3] 104% | GFP response vs DMSO [4] 75.9% | GFP response, % of DMSO [5] 87% | vesicle binding response [6] 192% | inhibition [7] 10.3% | superoxide response (% of plate) [8] 94.7% | aptamer binding inhibition [9] 6% | response [10] -10.3% | inhibition [11] -9.47% | response [12] -6% | binding (% of control) [13] 99% | efflux inhibition (fraction of control) [14] 0.12 | inhibition [15] 5% | differentiation response [16] -6.55%

COc1cc(C(=O)NCCc2c[nH]c3ccccc23)ccc1OCc1c(C)noc1C
56%: double positive events [6]
inactive: percent of DMSO control GFP [1] 96.7% | GFP response vs DMSO [2] 106% | percent response of DMSO control [3] 98.6% | GFP response vs DMSO [4] 120% | GFP response, % of DMSO [5] 93.5% | vesicle binding response [6] 295% | inhibition [7] -15.4% | superoxide response (% of plate) [8] 110% | aptamer binding inhibition [9] 0% | response [10] 6.37% | inhibition [11] -0.24% | response [12] 1.87% | binding (% of control) [13] 107% | efflux inhibition (fraction of control) [14] -0.03 | inhibition [15] 3% | differentiation response [16] 10.4%

CC(=O)Oc1c2occc2cc2ccc(=O)oc12
active: efflux inhibition (fraction of control) [14] 0.51
57.9%: double positive events [6]
inactive: percent of DMSO control GFP [1] 98.4% | GFP response vs DMSO [2] 103% | percent response of DMSO control [3] 87.2% | GFP response vs DMSO [4] 114% | GFP response, % of DMSO [5] 98.9% | vesicle binding response [6] 140% | inhibition [7] -11.3% | superoxide response (% of plate) [8] 101% | aptamer binding inhibition [9] 3% | response [10] 9.55% | inhibition [11] 7.26% | response [12] -2.03% | binding (% of control) [13] 101% | inhibition [15] 8% | differentiation response [16] 10.4%

CCOCCn1c(C(C)O)nc2ccccc21 (stereo not given)
62.6%: double positive events [6]
inactive: percent of DMSO control GFP [1] 105% | GFP response vs DMSO [2] 96.2% | percent response of DMSO control [3] 111% | GFP response vs DMSO [4] 98% | GFP response, % of DMSO [5] 104% | vesicle binding response [6] 278% | inhibition [7] 20.3% | superoxide response (% of plate) [8] 89.7% | aptamer binding inhibition [9] 1% | response [10] -7.33% | inhibition [11] -8.14% | response [12] 4.51% | binding (% of control) [13] 95.3% | efflux inhibition (fraction of control) [14] 0.02 | inhibition [15] -3% | differentiation response [16] 7.09%

COc1c(C=O)c(CCN(C)C(=O)c2ccc(F)cc2)cc2c1OCO2
59.6%: double positive events [6]
inactive: percent of DMSO control GFP [1] 103% | GFP response vs DMSO [2] 104% | percent response of DMSO control [3] 100% | GFP response vs DMSO [4] 104% | GFP response, % of DMSO [5] 106% | vesicle binding response [6] 171% | inhibition [7] 3.14% | superoxide response (% of plate) [8] 115% | aptamer binding inhibition [9] 4% | response [10] -22.5% | inhibition [11] 10.3% | response [12] 2.09% | binding (% of control) [13] 109% | efflux inhibition (fraction of control) [14] -0.17 | inhibition [15] -2% | differentiation response [16] 19.6%

Cc1ccccc1C(=O)NNc1ncnc2c1cnn2C
64.9%: double positive events [6]
inactive: percent of DMSO control GFP [1] 104% | GFP response vs DMSO [2] 103% | percent response of DMSO control [3] 91.2% | GFP response vs DMSO [4] 103% | GFP response, % of DMSO [5] 112% | vesicle binding response [6] 146% | inhibition [7] 3.99% | superoxide response (% of plate) [8] 104% | aptamer binding inhibition [9] -2% | response [10] -18.4% | inhibition [11] 15.7% | response [12] -4.35% | binding (% of control) [13] 107% | efflux inhibition (fraction of control) [14] 0.08 | inhibition [15] -17% | differentiation response [16] 6.83%

CCOC(=O)C1=C2c3ccc4ccccc4c3CC(C)(C)N2C(=O)C1=O
62%: double positive events [6]
inactive: percent of DMSO control GFP [1] 104% | GFP response vs DMSO [2] 93% | percent response of DMSO control [3] 99.6% | GFP response vs DMSO [4] 78.6% | GFP response, % of DMSO [5] 85.1% | vesicle binding response [6] 205% | inhibition [7] -4.52% | superoxide response (% of plate) [8] 114% | aptamer binding inhibition [9] 3% | response [10] 7.03% | inhibition [11] 1.16% | response [12] -4.69% | binding (% of control) [13] 96.8% | efflux inhibition (fraction of control) [14] -0.17 | inhibition [15] -3% | differentiation response [16] -8.8%

Cc1nc2c(c3c1[nH]c1ccccc13)C(=O)CC(C)(C)C2
inactive: percent of DMSO control GFP [1] 99.1% | GFP response vs DMSO [2] 114% | percent response of DMSO control [3] 86.3% | GFP response vs DMSO [4] 114% | GFP response, % of DMSO [5] 102% | vesicle binding response [6] 186% | inhibition [7] 6.4% | superoxide response (% of plate) [8] 99.2% | aptamer binding inhibition [9] 3% | response [10] 31.6% | inhibition [11] 6.18% | response [12] -1.94% | binding (% of control) [13] 98.9% | efflux inhibition (fraction of control) [14] 0.3 | inhibition [15] 1% | differentiation response [16] -5.6%
59.1%: double positive events [6]
